Assay outcomes deposited in PubChem BioAssay by National Center for Advancing Translational Sciences (NCATS).
Only some compounds are listed: those with a hit (about 8% of all), similar ones and a draw of the others.
FMDV inh: blocks foot and mouth disease virus; FMDV antiviral cell-based qHTS; Potency, µM (highest dose often 57.9 µM), for inactives: at the highest dose activity change, negative = inhibition, hits mostly inhibitors; hit rate 1.2% among 410,000; AID 1159524; calls by dose curve; tested in HEK293T cells; further: read-out not given here; potency means the concentration at half of the fitted maximal effect; on the % scale 0 is the no-effect control and ±100 the full control effect; nearly all actives have a fitted effect of over 45% in size
SARS PLP yeast: inhibitors of SARS-CoV papain-like protease in yeast; S. cerevisiae expressing SARS-CoV PLpro, growth rescue; Potency, µM (series often up to 32.9 µM), for inactives: at the highest dose activity, positive = growth rescue, actives largely listed as activators; hit rate 0.19% among 330,000; calls by dose curve; further: potency means the concentration at half of the fitted maximal effect; 0% is about no effect; nearly all actives have a fitted effect of over 55% in size
HCV inh: HCV inhibition; Huh7.5.1 HCVcc-Cre infection, luciferase reporter, 44 h; Potency, µM (series often up to 41.8 µM), inactives show top-dose activity change, negative = inhibition, usual class: inhibitors; hit rate 3.4% among 340,000; AID 651820; active means well fitted inhibition curve with a large enough effect; inconclusive means small, poorly fitted or top-dose-only effect, or another doubt; inactive means no such curve, though single readings can be large or run the other way; further: potency means the concentration at half of the fitted maximal effect; on the % scale 0 is the no-effect control and ±100 the full control effect
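After 44 h co-culture of compound, cells and HCVcc-Cre (~0.5 moi), substrate is added for 15 min at room temperature and luciferase measured over 15 sec. Cells were seeded at 1,000/well and pre-cultured 4 h.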
MARV entry inh: blocks Marburg virus binding to or entry into cells; Marburg virus pseudotyped entry inhibition, cell reporter; Potency, µM (highest dose often 37.8 µM), inactives show at the highest dose activity change, negative = inhibition, hits mostly inhibitors; hit rate 1.8% among 300,000; calls by dose curve; tested in HEK293 cells; further: potency means the concentration at half of the fitted maximal effect; on the % scale 0 is the no-effect control and ±100 the full control effect
Lassa entry inh: blocks Lassa virus binding to or entry into cells; Lassa virus pseudotype entry inhibition, cell reporter; hit rate 1.2% among 300,000; AID 540256; Potency, µM (top dose mostly 37.9 µM), for the others: top-dose activity change, negative = inhibition, hits mostly inhibitors; calls by dose curve; tested in HEK293 cells; further: potency means the concentration at half of the fitted maximal effect; on the % scale 0 is the no-effect control and ±100 the full control effect; nearly all actives have a fitted effect of over 50% in size
HCMV inh: blocks human cytomegalovirus replication; HFF cells, HCMV-luciferase reporter, 72 h; stronger effect = lower value; activity change, negative = inhibition, % at 57.5 µM; hit rate 4.5% among 410,000; AID 1259415; in the data active means activity change below about -60%; inconclusive means no clear call, values can overlap the other calls; inactive means above about -39%; further: on the % scale 0 is the no-effect control and ±100 the full control effect
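After 16 h attachment at 37C, HFF cells received test compound and HCMV-luciferase (1 PFU/cell); reporter luminescence read 72 h later, data normalized against buffer-only and known inhibitor Salinomycin.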
* hit, by the source's call; ? = inconclusive; · = no result given; [ ] = another dose, or the depositor's remark.

SMILES | FMDV inh | SARS PLP yeast | HCV inh | MARV entry inh | Lassa entry inh | HCMV inh
Cc1ccc(C)c(S(=O)(=O)c2nnn3c2nc(N2CCCCC2)c2sccc23)c1 | -0.2% | · | · | · | -33.0%[46.1 µM] | ?
N#CCC(CNc1ncc(C(F)(F)F)cc1Cl)OC(=O)c1ccc(Cl)cc1 (stereo not given) | · | -22.2% | ? | -0.2% | -4.2% | -62.5*
CCOCN(C(=O)Cn1c(C)nc2ccccc21)c1c(C)cccc1CC | -14.4% | · | · | -8.4%[46.1 µM] | -23.4%[46.1 µM] | 9.4
O=C(c1ccc(S(=O)(=O)c2ccccc2Cl)c([N+](=O)[O-])c1)N1CCCCCC1 | ? | 12.3% | ? | ? | -24.9% | -65.0*
CCCCOc1ccc(C(=O)NCCS(=O)(=O)N2CCN(c3ccccc3OC)CC2)cc1 | 14.1µM* | · | · | · | ? | -25.9
O=C(N/N=C/c1cccs1)c1cc(-c2ccncc2)nc2ccccc12 | ? | 23.8% | ? | -37.1% | ? | -72.3*
CCCCCNC(=O)c1cc(S(=O)(=O)N2CCCCC2)ccc1F | 1.1% | 1.8% | -0.7% | 5.3% | 1.7% | -104.7*
CC[C@@H](C)[C@@H](CO[C@@H](Cc1ccccc1)C(=O)N[C@@H](CCS(C)(=O)=O)C(=O)OC(C)C)NC[C@@H](N)CS | -18.1%[39.8 µM] | · | · | · | · | ·
COc1ccc(-n2nc(C(=O)N3CCN(c4cccc(C)c4C)CC3)c3c4ccccc4n(C)c3c2=O)cc1 | -16.9% | · | · | -1.9%[46.1 µM] | 13.3%[46.1 µM] | 18.3
COc1ccccc1C(=O)Nc1nc2cc3c(cc2s1)OCCO3 | 10.8% | -0.7% | ? | · | · | ·
Cc1ccc(C)c(NC(=O)Cn2c(=O)n(Cc3ccco3)c(=O)c3oc4ccccc4c32)c1 | -19.1% | · | · | · | -12.6%[46.1 µM] | -6.4
COc1ccc(Nc2cc(C)nc(-n3nc(C)cc3C)n2)cc1Cl | -9.4% | · | · | · | ? | -98.2*
CN1CCN(C(=O)CCCN2C(=O)/C(=C/c3cccc(Br)c3)SC2=S)CC1 | -7.0% | -3.9% | 6.31µM* | 10µM* | ? | -84.5*
O=C(CSc1ccc2ccccc2c1)N1CCN(c2ccc(O)cc2)CC1 | 7.0% | -2.8% | -21.7% | · | · | -77.5*
Cc1ccc([C@H]2C[C@H](c3cccs3)n3nc(N)nc3N2)cc1 | · | · | · | 4.6% | · | ·
Cc1ccc(S(=O)(=O)N(C)C)cc1NC(=S)NC(C)CCCC(C)C (stereo not given) | ? | 21.7% | ? | ? | ? | -73.0*
CCc1nnc(NC(=O)CSc2nc(C)c3c(c2C#N)CCCC3)s1 | -22.2% | -5.4% | 11.2µM* | ? | ? | 56.3
Cc1c(C(=O)N2CCCCCC2)c(S(=O)(=O)Nc2ccc(OC(F)(F)F)cc2)c(C)n1C | -3.6% | · | · | · | -8.8%[46.1 µM] | 11.6
CCOC(=O)C1(CCCc2ccccc2)CCN(C(=O)C2=C(C)OCCO2)CC1 | -23.6% | -1.8% | ? | ? | ? | -68.8*
CC(C)c1ccc(NC(=O)N2CCN(c3ccc(Cl)c(Cl)c3)CC2)cc1 | ? | · | · | ? | 28.7%[46.1 µM] | -79.3*
COc1ccc2nc(C)cc(SCC(=O)N/N=C/c3ccccc3)c2c1 | ? | 21.7% | -1.9% | -10.4% | ? | -60.1*
COc1ccc(CNC(=O)c2ccc3c(c2)N=C(C)c2c(C)ccc(C)c2S3)cc1 | ? | · | · | ? | ? | -6.5
Cc1cc2c(cc3c(SCc4ccccc4Cl)nnc(C)n32)o1 | 34.9% | · | · | · | 10.4%[46.1 µM] | 58.1
COc1ccc(C2c3cc4c(cc3OC(NNC(N)=O)C2C)OCO4)cc1 (stereo not given) | -21.4% | · | ? | ? | -15.6%[46.1 µM] | 11.5
O=c1cc(Nc2ccc3c(c2)OCCO3)[nH]c(=O)n1-c1ccc(Br)cc1 | · | 9.1% | -11.8% | ? | ? | ?
Cc1c(Cl)cccc1NC(=O)Nc1ccn(C)n1 | 13.8% | -0.6% | -15.2% | ? | ? | -28.7
CCCCN(Cc1ccco1)C(=O)c1cc2c(=O)[nH]c3ccc(C)cc3c2s1 | -7.9% | 5.9% | ? | · | · | ?
CCc1ccc(/C=C2\SC(=S)N(CCCC(=O)N3CCN(C)CC3)C2=O)cc1 | 14.6% | · | · | · | · | -100.5*
